Laboratory results as given in PubChem BioAssay (EPA / NIEHS).
The source made the active and inactive calls. How the source made its calls: active means hit-call score of the fitted dose curve at least 0.9, where 1 is the maximum; inactive means score below 0.9.

Assays:
Settings in all cases: mRNA level, 48 h; actives raise or lower the signal
[1] = read-out: Fatty Acid-Binding Protein 1 (FABP1), FABP1 (gene 2168); test: LTEA_HepaRG_FABP1: Life Technologies and Expression Analysis (LTEA) Assay for Fatty Acid-Binding Protein 1 (FABP1) using HepaRG (AID 2283494)
Procedure, shortened: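 qRT-PCR readout of FABP1 transcript (normalized to three housekeeping genes) after 48 h chemical exposure of HepaRG cells; eight concentrations, half-log steps, max 100 uM, 0.5% DMSO vehicle; gain or loss fitted relative to DMSO baseline.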

[2] = read-out: Glutathione S-Transferase (GSTA2), GSTA2 (gene 2939); test: LTEA_HepaRG_GSTA2: Life Technologies and Expression Analysis (LTEA) Assay for Glutathione S-Transferase (GSTA2) using HepaRG (AID 2283497)
Procedure, shortened: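 qRT-PCR readout of GSTA2 transcript, normalized to three housekeeping genes, fitted bidirectionally against 0.5% DMSO baseline. Differentiated HepaRG cells received compound for 48 h at 8 concentrations (top 100 uM, half-log steps).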

[3] = read-out: Glutamate-cysteine ligase catalytic (GCLC), GCLC (gene 2729); test: LTEA_HepaRG_GCLC: Life Technologies and Expression Analysis (LTEA) Assay for Glutamate-cysteine ligase catalytic (GCLC) using HepaRG (AID 2283498)
Procedure, shortened: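 HepaRG, 48 h exposure, 8-pt half-log series from 100 uM, 0.5% DMSO vehicle; TaqMan qRT-PCR for GCLC mRNA, housekeeping-normalized; bidirectional curve fit vs DMSO baseline.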

[4] = read-out: growth arrest and DNA damage 45 (GADD45G), GADD45G (gene 10912); test: LTEA_HepaRG_GADD45G: Life Technologies and Expression Analysis (LTEA) Assay for growth arrest and DNA damage 45 (GADD45G) using HepaRG (AID 2283499)
Procedure, shortened: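 Differentiated human HepaRG cells in serum-free induction medium were exposed for 48 h to 8 half-log concentrations up to 100 uM in 0.5% DMSO, in duplicate. GADD45G mRNA was measured by TaqMan qRT-PCR, normalised to ACTB, GAPDH and POLR2A, and fitted bidirectionally against DMSO.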

[5] = read-out: Glutamate-cysteine ligase regulatory (GCLM), GCLM (gene 2730); test: LTEA_HepaRG_GCLM: Life Technologies and Expression Analysis (LTEA) Assay for Glutamate-cysteine ligase regulatory (GCLM) using HepaRG (AID 2283500)
Procedure, shortened: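 HepaRG, 48 h dosing, 100 uM top, half-log x8, 0.5% DMSO vehicle. Readout: GCLM mRNA by TaqMan qRT-PCR, housekeeping-normalized (ACTB/GAPDH/POLR2A). Curves fit bidirectionally vs DMSO baseline.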

[6] = read-out: Glutathione S-transferase M3 (GSTM3), GSTM3 (gene 2947); test: LTEA_HepaRG_GSTM3: Life Technologies and Expression Analysis (LTEA) Assay for Glutathione S-transferase M3 (GSTM3) using HepaRG (AID 2283501)
Procedure, shortened: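 Differentiated HepaRG cells in serum-free induction medium were exposed in duplicate for 48 h to 8 half-log concentrations up to 100 uM in 0.5% DMSO. GSTM3 mRNA was measured by TaqMan qRT-PCR, normalized to ACTB/GAPDH/POLR2A, and fitted bidirectionally versus DMSO.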

[7] = read-out: Heat shock 70 kDa protein 1 (HSPA1A), gene 3303; test: LTEA_HepaRG_HSPA1A: Life Technologies and Expression Analysis (LTEA) Assay for Heat shock 70 kDa protein 1 (HSPA1A) using HepaRG (AID 2283502)
Procedure, shortened: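 HepaRG, 48 h exposure, 8-pt half-log CRC from 100 uM in 0.5% DMSO, duplicates. Readout: TaqMan qRT-PCR of HSPA1A mRNA, housekeeping-normalized (ACTB/GAPDH/POLR2A). Bidirectional fit vs 0.5% DMSO baseline.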

[8] = read-out: Hypoxia-inducible factor 1-alpha (Homo sapiens) (UniProt Q16665); test: LTEA_HepaRG_HIF1A: Life Technologies and Expression Analysis (LTEA) Assay for Hypoxia-inducible factor 1 (HIF1A) Trancription factor using HepaRG (AID 2283503)
Procedure, shortened: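 Gain- or loss-of-signal HIF1A mRNA changes are fitted against a DMSO baseline. HepaRG cultures receive eight concentrations, highest 100 uM, for 48 h in serum-free induction medium with 0.5% DMSO.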

[9] = read-out: 3-Hydroxy-3-Methylglutaryl-CoA Synthase 2 (HMGCS2), HMGCS2 (gene 3158); test: LTEA_HepaRG_HMGCS2: Life Technologies and Expression Analysis (LTEA) Assay for 3-Hydroxy-3-Methylglutaryl-CoA Synthase 2 (HMGCS2) using HepaRG (AID 2283504)
Procedure, shortened: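 Differentiated human HepaRG cells were exposed in duplicate for 48 h in serum-free induction medium to eight concentrations (top 100 uM, half-log steps, 0.5% DMSO). HMGCS2 mRNA was quantified by TaqMan qRT-PCR, normalised to ACTB, GAPDH and POLR2A, then fitted bidirectionally against DMSO.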

[10] = read-out: HGF (gene 3082); test: LTEA_HepaRG_HGF: Life Technologies and Expression Analysis (LTEA) Assay for Hepatocyte Growth Facto (HGF) using HepaRG (AID 2283505)
Procedure, shortened: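 Differentiated human HepaRG cells in serum-free induction medium were exposed in duplicate for 48 h to eight concentrations (top 100 uM, half-log steps, 0.5% DMSO). HGF mRNA was quantified by qRT-PCR, normalized to ACTB, GAPDH and POLR2A.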

[11] = read-out: Insulin Like Growth Factor 1 (IGF1), IGF1 (gene 3479); test: LTEA_HepaRG_IGF1: Life Technologies and Expression Analysis (LTEA) Assay for Insulin Like Growth Factor 1 (IGF1) using HepaRG (AID 2283506)
Procedure, shortened: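 qRT-PCR readout of IGF1 mRNA, normalized to three housekeeping genes, after 48 h chemical exposure of HepaRG cells. Concentrations: 8-point half-log series, top 100 uM, 0.5% DMSO vehicle. Gain or loss fitted against DMSO baseline.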

[12] = read-out: Intercellular Adhesion Molecule 1 (ICAM1), ICAM1 (gene 3383); test: LTEA_HepaRG_ICAM1: Life Technologies and Expression Analysis (LTEA) Assay for Intercellular Adhesion Molecule 1 (ICAM1) using HepaRG (AID 2283507)
Procedure, shortened: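 Differentiated HepaRG cells in serum-free induction medium were exposed in duplicate for 48 h to eight half-log concentrations up to 100 uM in 0.5% DMSO. Transcript levels were measured by qRT-PCR normalized to ACTB, GAPDH and POLR2A; bidirectional fits relative to DMSO.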

[13] = read-out: Insulin-like growth factor-binding protein 1 (IGFBP1), IGFBP1 (gene 3484); test: LTEA_HepaRG_IGFBP1: Life Technologies and Expression Analysis (LTEA) Assay for Insulin-like growth factor-binding protein 1 (IGFBP1) using HepaRG (AID 2283508)
Procedure, shortened: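 Differentiated human HepaRG cells in serum-free induction medium were exposed in duplicate for 48 h to eight concentrations, top 100 uM with half-log dilutions, in 0.5% DMSO. Transcript levels came from qRT-PCR normalised to ACTB, GAPDH and POLR2A, fitted bidirectionally against DMSO.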

[14] = read-out: Interleukin 6 (IL6), IL6 (gene 3569); test: LTEA_HepaRG_IL6: Life Technologies and Expression Analysis (LTEA) Assay for Interleukin 6 (IL6) using HepaRG (AID 2283509)
Procedure, shortened: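 qRT-PCR read-out of IL6 transcript, normalized to three housekeeping genes, after 48 h chemical exposure of HepaRG cells; 8-point half-log series, top 100 uM, 0.5% DMSO vehicle. Bidirectional curve fitting against DMSO baseline.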

[15] = read-out: Interleukin 6 Receptor (IL6R), IL6R (gene 3570); test: LTEA_HepaRG_IL6R: Life Technologies and Expression Analysis (LTEA) Assay for Interleukin 6 Receptor (IL6R) using HepaRG (AID 2283510)
Procedure, shortened: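 HepaRG, 48 h exposure, 8-pt half-log series, top 100 uM, 0.5% DMSO vehicle, duplicates. Read-out: TaqMan qRT-PCR of IL6R transcript, housekeeping-gene normalized. Gain or loss fitted relative to DMSO baseline.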

[16] = read-out: Potassium channel subfamily K member 1 (KCNK1), KCNK1 (gene 3775); test: LTEA_HepaRG_KCNK1: Life Technologies and Expression Analysis (LTEA) Assay for Potassium channel subfamily K member 1 (KCNK1) using HepaRG (AID 2283511)
Procedure, shortened: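 HepaRG, 48 h exposure, 8-pt half-log series top 100 uM, 0.5% DMSO vehicle, duplicates. Readout: KCNK1 transcript by qRT-PCR (Fluidigm array), housekeeping-normalized; bidirectional curve fit relative to DMSO baseline.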

[17] = read-out: Keratin 19 (KRT19), KRT19 (gene 3880); test: LTEA_HepaRG_KRT19: Life Technologies and Expression Analysis (LTEA) Assay for Keratin 19 (KRT19) using HepaRG (AID 2283512)
Procedure, shortened: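 Differentiated human HepaRG cells, plated 48 h, were exposed in duplicate for 48 h in serum-free induction medium to eight half-log concentrations up to 100 uM in 0.5% DMSO. KRT19 mRNA was quantified by qRT-PCR, normalized to ACTB, GAPDH and POLR2A, and fitted bidirectionally versus DMSO.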

[18] = read-out: JUN Transcription Factor, JUN (gene 3725); test: LTEA_HepaRG_JUN: Life Technologies and Expression Analysis (LTEA) Assay for JUN Transcription Factor using HepaRG (AID 2283513)
Procedure, shortened: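 HepaRG, 48 h exposure, 8-pt half-log series top 100 uM, 0.5% DMSO, duplicate. JUN mRNA by qRT-PCR (Fluidigm), housekeeping-normalized (ACTB/GAPDH/POLR2A); bidirectional curve fit vs DMSO baseline.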

[19] = read-out: Cytochrome P450 4A22 (Homo sapiens) (UniProt Q5TCH4); test: LTEA_HepaRG_CYP4A22: Life Technologies and Expression Analysis (LTEA) Assay for Cytochrome P450 4A22 (CYP4A22) using HepaRG (AID 2283495)
Procedure, shortened: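 qRT-PCR of CYP4A22 mRNA (Fluidigm TaqMan, normalized to three housekeeping genes) after 48 h chemical exposure of HepaRG cells; 8-point half-log series, top 100 uM, 0.5% DMSO vehicle. Bidirectional curve fitting vs DMSO baseline.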

Measured: AC50

Hypoxia-inducible factor 1-alpha (Homo sapiens), sequence (Q16665 whole entry, looked up): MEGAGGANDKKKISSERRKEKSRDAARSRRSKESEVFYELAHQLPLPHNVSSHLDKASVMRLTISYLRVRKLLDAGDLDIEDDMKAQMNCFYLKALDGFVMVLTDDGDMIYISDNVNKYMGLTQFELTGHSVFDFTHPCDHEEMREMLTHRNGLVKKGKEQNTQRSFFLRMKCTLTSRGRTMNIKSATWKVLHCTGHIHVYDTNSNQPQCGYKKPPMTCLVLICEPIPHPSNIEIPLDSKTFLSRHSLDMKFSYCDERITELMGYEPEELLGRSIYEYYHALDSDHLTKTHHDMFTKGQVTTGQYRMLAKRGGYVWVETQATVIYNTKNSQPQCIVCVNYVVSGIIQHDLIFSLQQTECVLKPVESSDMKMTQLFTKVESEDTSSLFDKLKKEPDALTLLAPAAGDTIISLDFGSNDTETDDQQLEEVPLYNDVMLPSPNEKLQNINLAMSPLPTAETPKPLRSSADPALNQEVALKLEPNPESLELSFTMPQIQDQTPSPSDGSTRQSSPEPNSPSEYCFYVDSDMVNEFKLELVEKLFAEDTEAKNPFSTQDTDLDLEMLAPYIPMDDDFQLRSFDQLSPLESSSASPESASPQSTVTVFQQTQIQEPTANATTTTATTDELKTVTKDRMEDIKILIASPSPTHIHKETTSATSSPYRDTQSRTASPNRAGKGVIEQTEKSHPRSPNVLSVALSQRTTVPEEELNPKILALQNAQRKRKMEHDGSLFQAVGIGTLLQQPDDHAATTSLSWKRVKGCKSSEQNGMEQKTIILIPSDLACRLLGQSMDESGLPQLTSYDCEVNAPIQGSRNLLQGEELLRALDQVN

C[C@]12C=CC(=O)C=C1CC[C@H]1[C@@H]3C[C@@H](O)[C@](O)(C(=O)CO)[C@@]3(C)C[C@H](O)[C@@]12F
inactive: [1] | [2] | [3] | [4] | [5] | [6] | [7] | [8] | [9] | [10] | [11] | [12] | [13] | [14] | [15] | [16] | [17] | [18]

Cc1nccn1-c1ccc(Sc2cccc(C3(C(N)=O)CCOCC3)c2)cc1
active: [1] 11.6 µM | [19] 6.16 µM | [2] 10.7 µM | [4] 4.69 µM | [5] 7.4 µM | [6] 23.8 µM | [9] 11 µM | [10] 20.6 µM | [11] 7.82 µM | [12] 10.7 µM | [13] 9.01 µM | [17] 6.52 µM | [18] 19.4 µM
inactive: [3] | [7] | [8] | [14] | [16]

NC(=O)N(O)[C@@H]1COc2cc(OCc3ccccc3)ccc21
inactive: [1] | [19] | [2] | [3] | [4] | [5] | [6] | [7] | [8] | [9] | [10] | [11] | [12] | [13] | [14] | [16] | [17] | [18]

c1ccc(C(O[C@@H]2CCCN(CCc3ccc4c(c3)OCO4)C2)c2ccccc2)cc1
inactive: [3] | [5] | [14] | [15] | [16] | [18]
active: [1] 79.1 µM | [19] 6.12 µM | [2] 79.1 µM | [4] 75.3 µM | [6] 90.3 µM | [7] 80.4 µM | [8] 78.3 µM | [9] 80.8 µM | [10] 50 µM | [11] 58 µM | [12] 85.3 µM | [13] 86.9 µM | [17] 40.3 µM

NC(=O)NN=Cc1ccc([N+](=O)[O-])o1
active: [1] 25.7 µM | [5] 9.92 µM | [9] 13.3 µM | [10] 12.4 µM | [11] 9.92 µM | [12] 0.211 µM | [13] 50 µM | [16] 0.223 µM | [18] 11.6 µM
inactive: [19] | [2] | [3] | [4] | [6] | [7] | [14] | [17]

COc1cc2c(c(OC)c1OC)-c1ccc(OC)c(=O)cc1[C@@H](NC(C)=O)CC2
inactive: [5] | [6] | [7] | [10] | [12] | [16] | [17] | [18]
active: [1] 0.106 µM | [19] 0.108 µM | [2] 0.107 µM | [3] 0.0881 µM | [4] 0.0846 µM | [8] 0.113 µM | [9] 0.286 µM | [11] 0.123 µM | [13] 0.584 µM | [14] 0.144 µM | [15] 0.432 µM

O=S1(=O)CCCO1
inactive: [1] | [19] | [2] | [3] | [4] | [5] | [6] | [7] | [8] | [9] | [10] | [11] | [12] | [13] | [14] | [16] | [17] | [18]
